From PubChem BioAssay (NCATS)
Where “and” joins values, the source holds several entries; their conditions need not be identical. Equal values may be shown once. Inconclusive results are not listed. For some assays here: Results with a measured potency or affinity are listed apart. Calls of active or inactive are those of the source.

What was measured:
[1] = qHTS profiling of the MIPE4 collection as inhibitors of Plasmodium falciparum (3D7) proliferation (AID 743344);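 note: scaled between DMSO vehicle wells and 0.29 µM artemisinin as full inhibition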; details: P. falciparum 3D7 in erythrocytes, SYBR Green DNA fluorescence, 72 h; at 28.5 µM unless noted
Summary of the method: (§1)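 Erythrocytes infected with P. falciparum (0.3% parasitemia, 2.5% hematocrit) incubated with compounds 72 h at 37 C, 5% CO2. Lysis with saponin/Triton buffer containing SYBR Green I, overnight at room temperature in the dark; DNA fluorescence (485/535 nm) normalised to 0.29 uM artemisinin and DMSO.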

[2] = qHTS profiling of the MIPE4 collection as inhibitors of Plasmodium falciparum (DD2) proliferation (AID 743345); details: P. falciparum Dd2 in erythrocytes, SYBR Green DNA, 72 h; at 28.5 µM unless noted
Summary of the method: as §1

[3] = qHTS profiling of the MIPE4 collection as inhibitors of Plasmodium falciparum (DD2) proliferation (Rep 2) (AID 743346); details: P. falciparum Dd2 in erythrocytes, SYBR Green DNA, 72 h; at 28.5 µM unless noted
Summary of the method: as §1

[4] = qHTS profiling of the MIPE4 collection as inhibitors of Plasmodium falciparum (HB3) proliferation (AID 743347);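 note: plate controls were DMSO vehicle wells for no effect and artemisinin wells for full effect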; details: P. falciparum HB3 in erythrocytes, SYBR Green DNA, 72 h; at 28.5 µM unless noted
Summary of the method: as §1

[5] = Ebola virus entry assay, green fluorescence channel
[6] = Ebola virus entry assay, blue channel fluorescence
[7] = Ebola virus entry assay, green fluorescence channel; remark: listed apart in the source
[8] = Ebola virus entry assay, ratio channel readout
[9] = Ebola virus entry assay, blue channel fluorescence; remark: listed apart in the source
[10] = Ebola virus entry assay, ratio channel
[11] = Ebola virus entry assay, green channel fluorescence
[12] = qHTS Assay for Identifying Gametocytocidal Compounds (AID 743244; active = well fitted curve in the direction sought with a large enough effect; an effect the other way counts as inactive or inconclusive;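 note: % is set by controls: 0 for no effect and ±100 for the full control effect; actives lower the fluorescent signal which means gametocytes are killed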); details: P. falciparum 3D7 stage III-V gametocytes, alamarBlue, 72 h; max response: stronger effect = lower value
Summary of the method: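 Fluorescence at Ex 525/Em 598 nm, recorded 24 h after alamarBlue addition, reports residual metabolic activity of 3D7 gametocytes (stages III–V) following 72 h compound exposure at 37 °C, 5% CO2.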

[13] = molecular target: T1, Hexokinase-4 (Homo sapiens) + Glucokinase regulatory protein (Homo sapiens) (UniProt P35557+Q14397); assay: qHTS assay for inhibitors of recombinant human GCK-GKRP interaction: Diaphorase-coupled assay (AID 743205; active = well fitted curve in the direction sought with a large enough effect; an effect the other way counts as inactive or inconclusive); details: G6PDH/diaphorase resorufin fluorescence; series mostly up to 57.5 µM
Summary of the method: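 Compounds pre-incubated 20 min with substrate, then 10 nM GST-GCK with 10 nM FLAG-GKRP added. GCK activity coupled via G6PDH and diaphorase to resorufin (5 mM glucose, 0.4 mM ATP, 0.15 mM NADP+, pH 7.6), read kinetically over 30 minutes at Ex 525/Em 590 nm.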

[14] = molecular target: T1, Hexokinase-4 (Homo sapiens) + Glucokinase regulatory protein (Homo sapiens); assay: qHTS assay for inhibitors of recombinant human GCK-GKRP interaction: ADP-Glo assay (AID 743206; active = well fitted curve in the direction sought with a large enough effect; an effect the other way counts as inactive or inconclusive;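 note: plate controls were DMSO plus enzyme for no effect and no enzyme for full effect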); details: ADP-Glo luminescence, 60 min, 0% = vehicle-only wells with enzyme present; series mostly up to 76.9 µM
Summary of the method: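 GST-GCK and FLAG-GKRP (15 nM each in the dispensed mix, with 2 uM S6P) react with 0.4 mM ATP and 5 mM glucose (final) in Hepes pH 7.6 for 60 min at room temperature. ADP is measured by ADP-Glo luminescence.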

[15] = molecular target: T1, Hexokinase-4 (Homo sapiens) + Glucokinase regulatory protein (Homo sapiens); assay: qHTS assay for inhibitors of recombinant human GCK-GKRP interaction: HTRF assay (AID 743207; active = well fitted curve in the direction sought with a large enough effect; an effect the other way counts as inactive or inconclusive;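 note: 0% = DMSO with GCK present and -100% = DMSO wells lacking GCK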); details: recombinant GCK-GKRP HTRF binding, 60 min; series mostly up to 57.5 µM
Summary of the method: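 HTRF binding of 5 nM GST-GCK and 5 nM FLAG-GKRP with 2 uM S6P in pH 7.1 Hepes buffer (MgCl2, KCl, DTT, Tween 20, BSA). Anti-FLAG XL665 and anti-GST donor added, 60 min at room temperature; 665/615 nm read, normalized to with- and without-GCK controls.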

[16] = qHTS assay for cell viability of HEK293 cells (AID 743288; active = well fitted curve in the direction sought with a large enough effect; an effect the other way counts as inactive or inconclusive; note: % is set by controls: 0 for no effect and ±100 for the full control effect; nearly all actives have a fitted effect of over 50% in size); details: ATP luminescence (CellTiter-Glo), 18 h; max response: stronger effect = lower value
Summary of the method: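 Parental HEK293 cells, 2,000 per well, preincubated at least 5 h at 37 C, then exposed to compounds in DMSO for 18 h at 37 C. Viability by CellTiter-Glo ATP luminescence after 30 min at room temperature.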

[17] = qHTS assay for cell viability of the p53RE-bla HCT-116 cell line (AID 743292; active = well fitted curve in the direction sought with a large enough effect; an effect the other way counts as inactive or inconclusive; note: % is set by controls: 0 for no effect and ±100 for the full control effect; nearly all actives have a fitted effect of over 55% in size); details: p53RE-bla HCT-116 viability, ATP luminescence, 16 h; series mostly up to 95 µM
Summary of the method: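 Viability of compound-treated p53RE-bla HCT-116 cells is taken from ATP-dependent luciferase luminescence. Treatment lasts 16 h at 37 C after a 5 h settling period; detection follows 30 min at room temperature.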

[18] = qHTS profiling for inhibitors of Plasmodium falciparum (3D7) proliferation (AID 743322);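 note: infected erythrocytes exposed to compound for 72 h before lysis; 100% = DMSO vehicle wells and 0% = 0.29 µM artemisinin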; details: P. falciparum 3D7 proliferation; at 28.7 µM (top of the series)
Summary of the method: as §1

[19] = qHTS profiling for inhibitors of Plasmodium falciparum (DD2) proliferation (AID 743323); details: lower = more inhibition; at 28.7 µM (top of the series)
Summary of the method: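 P. falciparum Dd2-infected erythrocytes (0.3% parasitemia, 2.5% hematocrit) exposed 72 h at 37 C, 5% CO2. Lysis with SYBR Green, overnight at room temperature, fluorescence 485/535 nm; normalized to 0.29 uM artemisinin and DMSO.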

[20] = qHTS profiling for inhibitors of Plasmodium falciparum (HB3) proliferation (AID 743324; active = well fitted curve in the direction sought with a large enough effect; an effect the other way counts as inactive or inconclusive;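 note: 100% = DMSO vehicle wells and 0% = artemisinin-treated control wells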); details: Plasmodium falciparum HB3 blood-stage proliferation; at 28.7 µM (top of the series)
Summary of the method: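 P. falciparum HB3 grown in erythrocytes (0.3% parasitemia, 2.5% hematocrit final) with compound for 72 h at 37 C, 5% CO2. Parasite DNA detected by SYBR Green after saponin/triton lysis overnight; normalized to 0.29 uM artemisinin and DMSO.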
Throughout, for efficacy: 0% is about no effect.

T1 sequence (P35557 whole entry, looked up): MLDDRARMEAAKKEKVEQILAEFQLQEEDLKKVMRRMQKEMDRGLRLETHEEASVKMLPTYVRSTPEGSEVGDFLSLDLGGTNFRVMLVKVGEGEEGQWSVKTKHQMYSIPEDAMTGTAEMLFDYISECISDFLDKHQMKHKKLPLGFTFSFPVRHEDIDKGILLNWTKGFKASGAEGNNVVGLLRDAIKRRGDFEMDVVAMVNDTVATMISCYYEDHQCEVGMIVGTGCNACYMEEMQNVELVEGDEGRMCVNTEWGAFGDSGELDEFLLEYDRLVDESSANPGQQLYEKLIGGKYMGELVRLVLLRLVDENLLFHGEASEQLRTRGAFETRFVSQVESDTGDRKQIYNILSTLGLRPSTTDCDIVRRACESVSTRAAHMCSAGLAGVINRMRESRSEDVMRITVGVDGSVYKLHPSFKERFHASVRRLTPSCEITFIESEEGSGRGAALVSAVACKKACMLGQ
T1 sequence (Q14397 whole entry, looked up): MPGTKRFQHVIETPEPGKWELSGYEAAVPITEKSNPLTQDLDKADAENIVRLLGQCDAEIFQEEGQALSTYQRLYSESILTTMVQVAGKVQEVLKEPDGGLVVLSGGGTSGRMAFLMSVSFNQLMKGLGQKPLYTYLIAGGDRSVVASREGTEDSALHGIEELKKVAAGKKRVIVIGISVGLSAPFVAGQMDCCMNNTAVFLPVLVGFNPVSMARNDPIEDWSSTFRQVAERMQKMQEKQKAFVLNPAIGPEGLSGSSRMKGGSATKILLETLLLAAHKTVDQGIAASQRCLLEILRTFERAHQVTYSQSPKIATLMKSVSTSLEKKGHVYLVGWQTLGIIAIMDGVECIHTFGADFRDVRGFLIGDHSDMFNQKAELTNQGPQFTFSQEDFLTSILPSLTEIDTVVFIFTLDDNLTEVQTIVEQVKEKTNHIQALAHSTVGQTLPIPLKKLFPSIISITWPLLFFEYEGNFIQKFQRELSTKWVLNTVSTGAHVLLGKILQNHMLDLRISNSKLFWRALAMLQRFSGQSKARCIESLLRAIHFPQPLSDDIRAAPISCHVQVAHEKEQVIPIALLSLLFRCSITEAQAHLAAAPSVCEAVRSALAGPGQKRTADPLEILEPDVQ

O=NN(CCCl)C(=O)NCCCl
inactive: efficacy [5] -15% | outcome [6] | outcome [7] | outcome [8] | outcome [9] | outcome [10] | outcome [11]
102%: parasite growth remaining, % of DMSO control (lower = more inhibition) [2]
95.8%: parasite growth, % of DMSO control [1]
83.1%: growth, % of control [4]
150%: parasite growth, % of control (lower = inhibition) [3]

CC(COc1ccccc1)N(CCCl)Cc1ccccc1 (centres undefined)
active: AC50 [9] 28.2 µM | AC50 [10] 17.8 µM
inactive: max response [12] 3.46% | efficacy [5] 44% | outcome [6] | outcome [7] | outcome [8] | outcome [11]
91.2%: growth, % of control [4]

O=NN(CCCl)C(=O)NC1CCCCC1
74.9%: growth, % of control [4]
91.7%: parasite growth, % of DMSO control [1]
inactive: efficacy [5] -12.9% | outcome [6] | outcome [7] | outcome [8] | outcome [9] | outcome [10] | outcome [11]
101%: parasite growth remaining, % of DMSO control (lower = more inhibition) [2]

Cc1cn([C@H]2C[C@H](N=[N+]=[N-])[C@@H](CO)O2)c(=O)[nH]c1=O
inactive: efficacy [5] 17% | outcome [6] | outcome [7] | outcome [8] | outcome [9] | outcome [10] | outcome [11]

CC(C)C(=O)Nc1ccc([N+](=O)[O-])c(C(F)(F)F)c1
inactive: efficacy [5] -18.2% | outcome [6] | outcome [7] | outcome [8] | outcome [9] | outcome [10] | outcome [11]
88.5%: growth, % of control [4]
93%: parasite growth, % of DMSO control [1]
91%: parasite growth remaining, % of DMSO control (lower = more inhibition) [2]

O=C1CC[C@@]2(O)[C@H]3Cc4ccc(O)c5c4[C@@]2(CCN3CC2CC2)[C@H]1O5
83.3%: growth, % of control [4]
94.1%: parasite growth, % of DMSO control [1]
113%: parasite growth remaining, % of DMSO control (lower = more inhibition) [2]
inactive: max response [12] 19% | efficacy [5] -27.7% | outcome [6] | outcome [7] | outcome [8] | outcome [9] | outcome [10] | outcome [11]

C[n+]1ccccc1/C=N/O
inactive: efficacy [5] -22% | outcome [6] | outcome [7] | outcome [8] | outcome [9] | outcome [10] | outcome [11]

O=C(OC1C[C@H]2CC[C@@H](C1)[N+]21CCCC1)C(O)(c1ccccc1)c1ccccc1 (some centres undefined)
32.2%: parasite growth, % of DMSO control [1]
48.3%: parasite growth remaining, % of DMSO control (lower = more inhibition) [2]
inactive: efficacy [5] 12.9% | outcome [6] | outcome [7] | outcome [8] | outcome [9] | outcome [10] | outcome [11]

C[C@@H]1C[C@H]2[C@@H]3CCC4=CC(=O)C=C[C@]4(C)[C@@]3(F)[C@@H](O)C[C@]2(C)[C@@]1(O)C(=O)CO
inactive: efficacy [5] -13.7% | outcome [6] | outcome [7] | outcome [8] | outcome [9] | outcome [10] | outcome [11]

CNC1(C)C2CCC(C2)C1(C)C (centres undefined)
inactive: efficacy [5] 20.8% | outcome [6] | outcome [7] | outcome [8] | outcome [10] | outcome [11]
active: AC50 [9] 39.8 µM

Cc1ccc(S(=O)(=O)NC(=O)NN2CC3CCCC3C2)cc1 (centres undefined)
inactive: efficacy [5] -32.1% | outcome [6] | outcome [7] | outcome [8] | outcome [9] | outcome [10] | outcome [11]

CS(=O)(=O)OCCCCOS(C)(=O)=O
inactive: efficacy [5] 19.1% | outcome [6] | outcome [7] | outcome [8] | outcome [9] | outcome [10] | outcome [11]

CCCN1C[C@H](CSC)C[C@@H]2c3cccc4[nH]cc(c34)C[C@H]21
active: AC50 [9] 11.2 µM | AC50 [10] 7.94 µM
inactive: efficacy [5] 14.5% | outcome [6] | outcome [7] | outcome [8] | outcome [11]

CC(=O)Oc1ccccc1C(=O)Nc1ncc([N+](=O)[O-])s1
inactive: max response [12] 33.5% | efficacy [5] 16.8% | outcome [6] | outcome [7] | outcome [8] | outcome [9] | outcome [10] | outcome [11]

CCOC(=O)C1(c2ccccc2)CCN(CCC(C#N)(c2ccccc2)c2ccccc2)CC1
inactive: max response [12] 18.9% and -7.07% | efficacy [5] -34.7% | outcome [6] | outcome [7] | outcome [8] | outcome [11]
active: AC50 [9] 14.1 µM | AC50 [10] 10 µM

CCCC(C)(COC(N)=O)COC(=O)NC(C)C (centres undefined)
inactive: outcome [13] | outcome [14] | outcome [15] | max response [12] 10.4% and -6.54% | max response [16] -8.51% and -1.5% | Potency [17] | efficacy [5] 22.1% | outcome [6] | outcome [7] | outcome [8] | outcome [9] | outcome [10] | outcome [11]
100%: growth, % of control [4]
93%: parasite growth, % of DMSO control [1]
91%: parasite growth remaining, % of DMSO control (lower = more inhibition) [2]

Oc1cn2c(n1)Nc1ccc(Cl)c(Cl)c1C2
97.1%: activity, percent of control [19]
107%: remaining parasite growth % (stronger effect = lower value) [18]
97.7%: remaining proliferation (% of control), lower = more inhibition [20]
inactive: efficacy [5] -19.4% | outcome [6] | outcome [7] | outcome [8] | outcome [9] | outcome [10] | outcome [11]

CC(C)Nc1cccnc1N1CCN(C(=O)c2cc3cc(NS(C)(=O)=O)ccc3[nH]2)CC1
inactive: efficacy [5] -26% | outcome [6] | outcome [7] | outcome [8] | outcome [9] | outcome [10] | outcome [11]

COc1ccccc1OCC(O)CN1CCN(CC(=O)Nc2c(C)cccc2C)CC1 (centres undefined)
inactive: efficacy [5] 29.5% | outcome [6] | outcome [7] | outcome [8] | outcome [9] | outcome [10] | outcome [11]

COc1ccc2nc(S(=O)Cc3ncc(C)c(OC)c3C)[nH]c2c1 (centres undefined)
inactive: efficacy [5] 22.2% | outcome [6] | outcome [7] | outcome [8] | outcome [9] | outcome [10] | outcome [11]

COc1cc2nc(N3CCN(C(=O)C4CCCO4)CC3)nc(N)c2cc1OC (centres undefined)
inactive: efficacy [5] 13% | outcome [6] | outcome [7] | outcome [8] | outcome [10] | outcome [11]
active: AC50 [9] 35.5 µM
